Assay results reported in PubChem BioAssay (Tox21).
Inconclusive results are not listed. A number with no mark means an inactive call. Calls come from the whole dose curve.

Test: qHTS assay to identify small molecule agonists of the NFkB signaling pathway - cell viability counter screen (AID 1159515); note: nearly all actives have a fitted effect of over 55% in size
Conditions: NFkB-bla ME-180 viability, CellTiter-Glo luminescence, 5 h; series mostly up to 61 µM; activity, negative = cytotoxic: at the top concentration
Text: National Center for Advancing Translational Sciences [NCATS]
NIH Chemical Genomics Center [NCGC]
U.S. Environmental Protection Agency [EPA]
National Institutes of Environmental Health Sciences [NIEHS]
National Toxicology Program [NTP]
U.S. Food and Drug Administration [FDA]
Transcription factors and their stimulated target gene expression play pivotal roles across many cellular processes including responses to environmental stimuli. Proper regulation of associated pathways is critical to maintain cell health and function. Constitutive activation of transcription factor pathways has been implicated in tumors as it may block cellular functions such as apoptosis and lead to invasion and metastasis. One important transcription factor that stimulates gene expression in response to cytokines, UV radiation, and other stimuli is nuclear factor-kappa B (NFkB). To measure activation of the NFkB pathway, the CellSensor NFkB-bla ME-180 cell line (Life Technologies, Carlsbad, CA) that stably expresses beta-lactamase reporter gene under the regulation of a NF-kB response element was used. This assay allows measurement of the NFkB pathway activity induced by compounds in a ME-180 cell line. This system quantitates NF-kB activity using a FRET-based assay system where beta-lactamase expression disrupts FRET, allowing for fluorescent measurement of activity. This cell line has been used to screen the Tox21 10K compound library and to identify compounds that induce the NFkB pathway activity. The cytotoxicity of the Tox21 compound library against the NFkB-bla ME-180 cell line was tested in parallel by measuring cell viability using the CellTiter-Glo assay in the same wells.
Tox21 Assay Protocol Summary:
NFkB-bla ME-180 cells were dispensed at 2,000 cells/6 uL of assay medium per well into black wall/clear-bottom 1536-well plates using a Multidrop Combi (ThermoFisher Scientific, Waltham, MA) dispenser. After the assay plates were incubated at 37 C and 5% CO2 for an overnight, 23 nL of compounds dissolved in DMSO, positive controls or DMSO only was transferred to the assay plate by a Pintool station (Kalypsys, San Diego, CA). The assay plates were incubated at 37 C and 5% CO2 for 5 hr. One uL of LiveBLAzer B/G FRET substrate (Life Technologies) was added using a Flying Reagent Dispenser (Aurora Discovery, San Diego, CA) and the plates were incubated at room temperature for 1.5 hr. Fluorescence intensity (405 nm excitation, 460 nm and 530 nm emissions) was measured using an Envision plate reader (PerkinElmer, Shelton, CT). For cytotoxicity, 3 ul/well of CellTiter-Glo reagent was added into the assay plates using an FRD. After 30 min incubation at room temperature, the luminescence intensity was measured using a ViewLux plate reader (PerkinElmer).
% is set by controls: 0 for no effect and ±100 for the full control effect.

Point of comparison: COc1ccc2c(c1OC)C(=O)O[C@@H]2[C@H]1c2c(cc3c(c2OC)OCO3)CCN1C, “activity, negative = cytotoxic” value 11.6%. Against it:
- COC(=O)c1ccccc1C(=O)c1ccc(OCCN2CCCCC2)cc1 — lower, 0.526%
- O=C(CCNNC(=O)c1ccncc1)NCc1ccccc1 — lower, -0.45%
- O=C(/N=N/C(=O)OCc1ccccc1)OCc1ccccc1 — lower, -24.7%
- CCC(CC)CO — lower, -1.66%
- CC(C)=CCOC(=O)c1ccccc1 — lower, -7.16%
- CCCC/C=C/C=C\C=O — lower, -4.49%
- CC1=CCC(C(C)C)=CC1 — lower, 1.81%
- C=CC(OCC)OCC — higher, 15.4%
- CC(=O)Nc1ccc(S(=O)(=O)Nc2ccc([N+](=O)[O-])cc2)cc1 — lower, 2.52%
- CC(=O)NCc1c(I)c(NC(C)=O)c(I)c(C(=O)O)c1I — lower, 2.13%
- CCOC(=O)c1ccc(OC(=O)CCCCCN=C(N)N)cc1 — lower, -0.453%
- CC(=O)N[C@@H](CCC(=O)O)C(=O)O — lower, 2.87%
- CC(=C(CCOC(=O)C(C)C)SSC(CCOC(=O)C(C)C)=C(C)N(C=O)Cc1cnc(C)nc1N)N(C=O)Cc1cnc(C)nc1N — lower, 1.56%
- CC(C)(C)NC(N)=O — lower, -2.8%
- CCCCCCN — lower, 3.4%
- CC[C@H](C)C(=O)O[C@H]1C[C@H](O)C=C2C=C[C@H](C)[C@H](CC[C@@H](O)C[C@@H](O)CC(=O)O)[C@H]21 — lower, -4.62%
- CCCC(=O)C(C)=O — lower, -1.93%
- CN(C)c1ccc(C=O)cc1 — lower, -0.847%
- O=C1c2ccccc2C(=O)N1CCl — lower, -1.29%
- O=C(NCCN1CCOCC1)c1ccc(Cl)cc1 — lower, -1.54%
- CC(C)CCCCOC(=O)c1ccccc1C(=O)OCCCCC(C)C — lower, -8.23%
- Cc1cccc(C)c1NC(=O)c1ccccc1C(=O)O — lower, 4.63%
- C[Si](C)(C)C — lower, 3.95%
- N[C@@H](CCC(=O)Nc1ccc([N+](=O)[O-])cc1)C(=O)O — lower, -7.3%
- CCC(C)NC(N)=O (stereo not given) — lower, -6.85%
- CCNC(=O)C1CC(C)CCC1C(C)C (stereo not given) — lower, -11.7%
- CCOc1cc(NC(C)=O)ccc1C(=O)OC — lower, -6.91%
- C=C(C)C(=O)OCc1ccccc1 — lower, -0.296%
- CC(C)NCC(O)COc1cccc2[nH]ccc12 (stereo not given) — lower, 4.11%
- C[C@@H]1O[C@@H](O[C@@H]2[C@@H](O)[C@H](OCCc3ccc(O)c(O)c3)O[C@H](CO[C@@H]3O[C@H](CO)[C@@H](O)[C@H](O)[C@H]3O)[C@H]2OC(=O)/C=C/c2ccc(O)c(O)c2)[C@H](O)[C@H](O)[C@H]1O — lower, -0.112%
- O=C(NCCc1c[nH]c2ccccc12)c1cccnc1 — lower, 6.79%
- CCOc1cc([N+](=O)[O-])c(OCC)cc1N1CCOCC1 — lower, -2.97%
- Cc1c(I)c(=O)n(-c2ccccc2)n1C — lower, 7.63%
- CC1COc2ccccc2N1 (stereo not given) — lower, 2.73%
- Cc1[nH]cnc1-c1ccc(Cl)cc1 — lower, 6.64%
- COCCOCCOCCOCCO — lower, -2.57%
- O=C(O)C(=O)Cc1ccccc1 — lower, -0.209%

Molecule CN1CCN(CC(=O)N2c3ccccc3C(=O)Nc3cccnc32)CC1 has an activity, negative = cytotoxic of 1.12% [at 6.95 µM].

For CCC(C=O)CC, the “activity, negative = cytotoxic” value was 0% [at 78.8 µM].
